# Data taken from PubChem BioAssay AID1159580 (chemical genetic matrix, 2015).
# In all, about 5,500 compounds went through this assay and about 2,000 (36%) were called active. Inconclusive results (about 18%) are left out. The list shows a part of the results. A number with no mark means an inactive call. No stated cut-off is given here; in the data, active means normalized growth mostly below about 0.91 (no sharp cut-off); inconclusive means no clear call, values can overlap the other calls; inactive means mostly above about 0.92.
# Experiment: chemical genetic growth profiling, strain panel (AID 1159580);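 further: tested at 20 µM; growth read once vehicle control cultures reached saturation at 30 °C; 1 = growth at the plate median or of vehicle wells; lower values mean less growth of the strain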
# Conditions: growth OD
compound,measurement,setting,value
COc1ccc(-c2coc3cc(OC)cc(O)c3c2=O)cc1,normalized growth,"S. cerevisiae deletion strains, locus YAL013W, strain DEP1, active compounds read low",0.962
same,normalized growth,"S. cerevisiae deletion strains, locus YBR021W, strain FUR4, active compounds read low",0.862
same,normalized growth,"S. cerevisiae deletion strains, locus YBR229C, strain ROT2, active compounds read low",0.98
same,normalized growth,"S. cerevisiae deletion strains, locus YCL029C, strain bik1, active compounds read low",0.966
same,normalized growth,"S. cerevisiae deletion strains, locus YDL035C, strain GPR1, active compounds read low",0.959
same,normalized growth,"S. cerevisiae deletion strains, locus YDL074C, strain BRE1, active compounds read low",0.91
same,normalized growth,"S. cerevisiae deletion strains, locus YDL101C, strain DUN1, active compounds read low",0.98
same,normalized growth,"S. cerevisiae deletion strains, locus YDL134C, strain PPH21, active compounds read low",0.982
same,normalized growth,"S. cerevisiae deletion strains, locus YDL185W, strain tfp1, active compounds read low",0.968
same,normalized growth,"S. cerevisiae deletion strains, locus YDL192W, strain arf1, active compounds read low",0.96
same,normalized growth,"S. cerevisiae deletion strains, locus YDR101C, strain arx1, active compounds read low",0.96
same,normalized growth,"S. cerevisiae deletion strains, locus YDR150W, strain NUM1, active compounds read low",0.991
same,normalized growth,"S. cerevisiae deletion strains, locus YDR162C, strain NBP2, active compounds read low",0.983
same,normalized growth,"S. cerevisiae deletion strains, locus YDR318W, strain mcm21, active compounds read low",0.922
same,normalized growth,"S. cerevisiae deletion strains, locus YDR388W, active compounds read low",0.957
same,normalized growth,"S. cerevisiae deletion strains, locus YDR502C, strain sam2, active compounds read low",0.967
same,normalized growth,"S. cerevisiae deletion strains, locus YEL061C, strain CIN8, active compounds read low",0.982
same,normalized growth,"S. cerevisiae deletion strains, locus YER110C, active compounds read low",0.958
same,normalized growth,"S. cerevisiae deletion strains, locus YER155C, strain BEM2, active compounds read low",0.967
same,normalized growth,"S. cerevisiae deletion strains, locus YER167W, strain BCK2, active compounds read low",0.933
same,normalized growth,"S. cerevisiae deletion strains, locus YGL078C, strain dbp3, active compounds read low",0.978
same,normalized growth,"S. cerevisiae deletion strains, locus YGL086W, strain mad1, active compounds read low",0.955
same,normalized growth,"S. cerevisiae deletion strains, locus YGL248W, strain PDE1, active compounds read low",0.976
same,normalized growth,"S. cerevisiae deletion strains, locus YGR078C, strain PAC10, active compounds read low",0.952
same,normalized growth,"S. cerevisiae deletion strains, locus YGR135W, strain pre9, active compounds read low",0.94
same,normalized growth,"S. cerevisiae deletion strains, locus YGR229C, strain SMI1, active compounds read low",0.924
same,normalized growth,"S. cerevisiae deletion strains, locus YGR252W, strain gcn5, active compounds read low",0.768
same,normalized growth,"S. cerevisiae deletion strains, locus YHR030C, strain SLT2, active compounds read low",0.972
same,normalized growth,"S. cerevisiae deletion strains, locus YHR079C, strain IRE1 (second series), active compounds read low",0.935
same,normalized growth,"S. cerevisiae deletion strains, locus YHR094C, strain hxt1, active compounds read low",0.976
same,normalized growth,"S. cerevisiae deletion strains, locus YHR129C, strain ARP1, active compounds read low",0.967
same,normalized growth,"S. cerevisiae deletion strains, locus YHR200W, strain rpn10, active compounds read low",0.957
same,normalized growth,"S. cerevisiae deletion strains, locus YIL066C, strain RNR3, active compounds read low",0.975
same,normalized growth,"S. cerevisiae deletion strains, locus YIL073C, strain SPO22, active compounds read low",0.905
same,normalized growth,"S. cerevisiae deletion strains, locus YIL125W, strain kgd1, active compounds read low",0.969
same,normalized growth,"S. cerevisiae deletion strains, locus YIR030C, strain dcg1, active compounds read low",0.97
same,normalized growth,"S. cerevisiae deletion strains, locus YJL095W, strain BCK1, active compounds read low",0.907
same,normalized growth,"S. cerevisiae deletion strains, locus YJL134W, strain LCB3, active compounds read low",0.986
same,normalized growth,"S. cerevisiae deletion strains, locus YJL168C, strain set2, active compounds read low",0.975
same,normalized growth,"S. cerevisiae deletion strains, locus YJL187C, strain SWE1 (second series), active compounds read low",0.972
same,normalized growth,"S. cerevisiae deletion strains, locus YJR043C, strain POL32, active compounds read low",0.911
same,normalized growth,"S. cerevisiae deletion strains, locus YJR075W, strain HOC1, active compounds read low",0.951
same,normalized growth,"S. cerevisiae deletion strains, locus YKL009W, strain mrt4, active compounds read low",0.919
same,normalized growth,"S. cerevisiae deletion strains, locus YKL068W, active compounds read low",0.989
same,normalized growth,"S. cerevisiae deletion strains, locus YKL085W, strain MDH1 (second series), active compounds read low",0.982
same,normalized growth,"S. cerevisiae deletion strains, locus YKL085W, strain MDH1, active compounds read low",0.982
same,normalized growth,"S. cerevisiae deletion strains, locus YKL190W, strain CNB1, active compounds read low",0.979
same,normalized growth,"S. cerevisiae deletion strains, locus YKR001C, strain vps1, active compounds read low",0.898 (active)
same,normalized growth,"S. cerevisiae deletion strains, locus YLR039C, strain RIC1, active compounds read low",0.971
same,normalized growth,"S. cerevisiae deletion strains, locus YLR058C, strain SHM2, active compounds read low",0.974
same,normalized growth,"S. cerevisiae deletion strains, locus YLR102C, strain apc9, active compounds read low",0.969
same,normalized growth,"S. cerevisiae deletion strains, locus YLR262C, strain YPT6, active compounds read low",0.959
same,normalized growth,"S. cerevisiae deletion strains, locus YLR268W, strain sec22, active compounds read low",0.957
same,normalized growth,"S. cerevisiae deletion strains, locus YLR330W, strain CHS5, active compounds read low",0.977
same,normalized growth,"S. cerevisiae deletion strains, locus YLR342W, strain FKS1 (second series), active compounds read low",0.859
same,normalized growth,"S. cerevisiae deletion strains, locus YLR371W, strain rom2, active compounds read low",0.969
same,normalized growth,"S. cerevisiae deletion strains, locus YLR418C, strain cdc73, active compounds read low",0.889
same,normalized growth,"S. cerevisiae deletion strains, locus YML016C, strain PPZ1, active compounds read low",0.975
same,normalized growth,"S. cerevisiae deletion strains, locus YML032C, strain rad52, active compounds read low",0.94
same,normalized growth,"S. cerevisiae deletion strains, locus YML124C, strain tub3, active compounds read low",0.974
same,normalized growth,"S. cerevisiae deletion strains, locus YMR078C, strain ctf18, active compounds read low",0.96
same,normalized growth,"S. cerevisiae deletion strains, locus YMR223W, strain ubp8, active compounds read low",0.94
same,normalized growth,"S. cerevisiae deletion strains, locus YMR263W, strain SAP30, active compounds read low",0.967
same,normalized growth,"S. cerevisiae deletion strains, locus YMR307W, strain GAS1, active compounds read low",0.81
same,normalized growth,"S. cerevisiae deletion strains, locus YNL067W, strain RPL9B, active compounds read low",0.977
same,normalized growth,"S. cerevisiae deletion strains, locus YNL128W, strain TEP1, active compounds read low",0.994
same,normalized growth,"S. cerevisiae deletion strains, locus YNL153C, strain GIM3, active compounds read low",0.995
same,normalized growth,"S. cerevisiae deletion strains, locus YNL233W, strain BNI4, active compounds read low",0.923
same,normalized growth,"S. cerevisiae deletion strains, locus YNL250W, strain rad50, active compounds read low",0.968
same,normalized growth,"S. cerevisiae deletion strains, locus YNL271C, strain bni1, active compounds read low",0.973
same,normalized growth,"S. cerevisiae deletion strains, locus YNL298W, strain CLA4, active compounds read low",0.928
same,normalized growth,"S. cerevisiae deletion strains, locus YNL307C, strain MCK1, active compounds read low",0.805 (active)
same,normalized growth,"S. cerevisiae deletion strains, locus YNL322C, strain KRE1, active compounds read low",0.985
same,normalized growth,"S. cerevisiae deletion strains, locus YNR052C, strain pop2, active compounds read low",0.968
same,normalized growth,"S. cerevisiae deletion strains, locus YOL006C, strain TOP1, active compounds read low",0.863
same,normalized growth,"S. cerevisiae deletion strains, locus YOL012C, strain htz1",1.51
same,normalized growth,"S. cerevisiae deletion strains, locus YOL147C, strain pex11, active compounds read low",0.969
same,normalized growth,"S. cerevisiae deletion strains, locus YOR061W, strain CKA2, active compounds read low",0.996
same,normalized growth,"S. cerevisiae deletion strains, locus YOR069W, strain VPS5, active compounds read low",0.984
same,normalized growth,"S. cerevisiae deletion strains, locus YOR136W, strain idh2, active compounds read low",0.971
same,normalized growth,"S. cerevisiae deletion strains, locus YOR144C, strain elg1, active compounds read low",0.975
same,normalized growth,"S. cerevisiae deletion strains, locus YOR184W, strain ser1, active compounds read low",0.872 (active)
same,normalized growth,"S. cerevisiae deletion strains, locus YOR316C, strain cot1, active compounds read low",0.96
same,normalized growth,"S. cerevisiae deletion strains, locus YPL055C, strain LGE1, active compounds read low",0.92
same,normalized growth,"S. cerevisiae deletion strains, locus YPL241C, strain CIN2, active compounds read low",0.987
same,normalized growth,"S. cerevisiae deletion strains, locus YPR119W, strain clb2, active compounds read low",0.972
same,normalized growth,"S. cerevisiae deletion strains, locus YPR141C, strain kar3, active compounds read low",0.99
same,normalized growth,"S. cerevisiae deletion strains, locus YPR163C, strain tif3, active compounds read low",0.973
same,normalized growth,"S. cerevisiae deletion strains, locus YPR167C, strain met16, active compounds read low",0.97
same,normalized growth,"S. cerevisiae deletion strains, strain wtn01, active compounds read low",0.944
same,normalized growth,"S. cerevisiae strains, strain wild type, active compounds read low",0.963
